Structures can show the parent of a compound that is named as a salt.

The experiment has as its system HEPG2. Put plainly: Euclidean distance of Cell Painting phenotypic profile (signed KS, 77 features) to DMSO centroid (dimensionless distance); 5 or 10 uM (library dependent); higher = stronger phenotypic change vs DMSO (phenoactivity). Particulars: 48 h. In outline: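 Phenoactivity is computed as Euclidean distance to the median vehicle profile. The profiles, drawn from 77 Harmony features scored as signed Kolmogorov-Smirnov statistics versus same-plate vehicle wells, were corrected for plate position, correlation-weighted and replicate-averaged at the top dose. Stained cells were imaged confocally at 20X (9 fields/well) after 48 h with library compounds at 10 or 5 uM, 0.1% DMSO final, in five cancer lines and a healthy fibroblast line.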
`CN(C)CC(c1ccc(O)cc1)C1(O)CCCCC1` (stereo not drawn) [Desvenlafaxine] yielded an Euclidean distance of 0.34.
For `O=C1C[C@@H](c2ccc(O[C@@H]3O[C@H](CO)[C@@H](O)[C@H](O)[C@H]3O)cc2)Oc2cc(O)ccc21` [Liquiritin], the Euclidean distance is 0.642.
Turning to `OC[C@H]1O[C@@H](Oc2cc(O)cc(/C=C/c3ccc(O)cc3)c2)[C@H](O)[C@@H](O)[C@@H]1O` [Polydatin], the Euclidean distance turned out to be 0.886.
The same measure for `NC(=O)NCCC[C@H](N)C(=O)O` [L-Citrulline]: 1.27; for `NS(=O)(=O)c1cc2c(cc1Cl)N=C(CSCc1ccccc1)NS2(=O)=O` [Benzthiazide]: 1.62; for `CCC(=O)NS(=O)(=O)c1ccc(-c2c(-c3ccccc3)noc2C)cc1` [Parecoxib Sodium]: 0.676.
`COc1cc(C(=O)O)ccc1NC(=O)[C@@H]1N[C@@H](CC(C)(C)C)[C@](C#N)(c2ccc(Cl)cc2F)[C@H]1c1cccc(Cl)c1F` [Idasanutlin (RG-7388)] returned an Euclidean distance of 1.15.
`O=C1CCCC(=O)C1C(=O)c1ccc(C(F)(F)F)cc1[N+](=O)[O-]` [Nitisinone] came in with an Euclidean distance of 0.455.
Compound `Cc1cn[nH]c1` [Fomepizole] gave an Euclidean distance of 1.97.
With `CC(C)(C)c1cc(/C=C(\C#N)C(N)=S)cc(C(C)(C)C)c1O` [Tyrphostin AG 879], the Euclidean distance worked out at 0.81.
In turn, `CN1CC[C@H](c2c(O)cc(O)c3c(=O)cc(-c4ccccc4Cl)oc23)[C@H](O)C1` [Flavopiridol HCl] yielded an Euclidean distance of 2.41.
As for `COc1ncc(-c2ccc3nccc(-c4ccnnc4)c3c2)cc1NS(=O)(=O)c1ccc(F)cc1F`, the Euclidean distance is 2.53.
With `C[C@@H](NCCCc1cccc(C(F)(F)F)c1)c1cccc2ccccc12` [Cinacalcet HCl] the figure was 1.85.

Source of the values: the supplement of paper PMC10127200.
